The structures appear in SMILES notation.

In this assay the test system is LEGO organoid PTN (PTEN-/-; TP53-/-; NF1-/-). As to the kind of experiment: bioluminescence (viable cell) signal fold change after vs before treatment, normalised to DMSO (ratio); higher = more tumour cell growth / less inhibition. Conditions: 10 µM; treatment time 6 days. Here is the method:
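Luc2-labelled iPSC-derived glioblastoma-like organoids (LEGOs, genotypes PT = PTEN-/-;TP53-/-, PTCC = plus CDKN2A/B-/-, PTN = plus NF1-/-) were treated with 10 uM drug for 6 days (applied every other day) at 37 C. Bioluminescence imaging was done before treatment and 2 days after the last dose. BLI signals were normalised to the DMSO control on the same day and then to the pre-treatment signal (N=3).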
Turning to `Nc1nnc(-c2cccc(Cl)c2Cl)c(N)n1` [Lamotrigine], the bioluminescence came out at 0.446. As to `Cc1cnc(NC(=O)C2=C(O)c3ccccc3S(=O)(=O)N2C)s1` [Meloxicam], the bioluminescence worked out at 3.3. On to `C[C@H](C(=O)O)c1cccc(C(=O)c2ccccc2)c1` [(S)-(+)-Ketoprofen], for which the bioluminescence came out at 0.728.

Regarding `Nc1[nH]c(=O)ncc1F` [Fluorocytosine], the bioluminescence turned out to be 1.26.

These data come from the supplement of paper PMC10811239.
